# Measurements reported in PMC5540273 (PLoS ONE, 2017).
# Read-outs that look alike come from different tables or passages of the source.
# Columns and labels:
# CSNK1G1 = settings: concentration: 1 μM,replicates: in singlicate; n = 1
# CSNK1G2 = settings: concentration: 1 μM,replicates: in singlicate; n = 1
# CSNK1G3 = settings: concentration: 1 μM,replicates: in singlicate; n = 1
# CSNK2A1 = settings: concentration: 1 μM,replicates: in singlicate; n = 1
# CSNK2A2 = settings: concentration: 1 μM,replicates: in singlicate; n = 1
# CTK = tested on: T1, CTK; settings: concentration: 1 μM,replicates: in singlicate; n = 1
# T1 construct: gene MATK
# DAPK1 = settings: concentration: 1 μM,replicates: in singlicate; n = 1
# DAPK2 = settings: concentration: 1 μM,replicates: in singlicate; n = 1
# DAPK3 = settings: concentration: 1 μM,replicates: in singlicate; n = 1
# DCAMKL1 = tested on: T2, DCAMKL1; settings: concentration: 1 μM,replicates: in singlicate; n = 1
# T2 construct: gene DCLK1
# DCAMKL2 = tested on: T3, DCAMKL2; settings: concentration: 1 μM,replicates: in singlicate; n = 1
# T3 construct: gene DCLK2
# DCAMKL3 = tested on: T4, DCAMKL3; settings: concentration: 1 μM,replicates: in singlicate; n = 1
# T4 construct: gene DCLK3
# DDR1 = settings: concentration: 1 μM,replicates: in singlicate; n = 1
# DDR2 = settings: concentration: 1 μM,replicates: in singlicate; n = 1
# DLK = tested on: T5, DLK; settings: concentration: 1 μM,replicates: in singlicate; n = 1
# T5 construct: gene MAP3K12
# DMPK2 = tested on: T6, DMPK2; settings: concentration: 1 μM,replicates: in singlicate; n = 1
# T6 construct: gene CDC42BPG
# DMPK = settings: concentration: 1 μM,replicates: in singlicate; n = 1
# DRAK1 = tested on: T7, DRAK1; settings: concentration: 1 μM,replicates: in singlicate; n = 1
# T7 construct: gene STK17A
# DRAK2 = tested on: T8, DRAK2; settings: n = 1
# T8 construct: gene STK17B
# DYRK1A = settings: concentration: 1 μM,replicates: in singlicate; n = 1
# [1] = concentration: 1 μM,replicates: in singlicate
# 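Further: KINOMEscan kinase panel screen.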
smiles,measurement,setting,value
CC(=O)Nc1ccc(-c2cc3ncnc(SCC(=O)O)c3s2)cc1,%Inh,CSNK1G1,15%
same,%Inh,CSNK1G2,0%
same,%Inh,CSNK1G3,8%
same,%Inh,CSNK2A1,75%
same,%Inh,CSNK2A2,68%
same,%Inh,CTK,14%
same,%Inh,DAPK1,23%
same,%Inh,DAPK2,8%
same,%Inh,DAPK3,9%
same,%Inh,DCAMKL1,0%
same,%Inh,DCAMKL2,24%
same,%Inh,DCAMKL3,12%
same,%Inh,DDR1,0%
same,%Inh,DDR2,10%
same,%Inh,DLK,2%
same,%Inh,DMPK2,0%
same,%Inh,DMPK,7%
same,%Inh,DRAK1,97.9%
same,%Inh,DRAK2; 1 µM,100%
same,%Inh,DYRK1A,66%
Cn1ccc2ncnc(Oc3ccc(NC(=O)Nc4cccc(C(F)(F)F)c4)c(F)c3)c21,%Inh,CSNK1G1,9%
same,%Inh,CSNK1G2,20%
same,%Inh,CSNK1G3,0%
same,%Inh,CSNK2A1,0%
same,%Inh,CSNK2A2,0%
same,%Inh,CTK,0%
same,%Inh,DAPK1,1%
same,%Inh,DAPK2,0%
same,%Inh,DAPK3,13%
same,%Inh,DCAMKL1,12%
same,%Inh,DCAMKL2,18%
same,%Inh,DCAMKL3,17%
same,%Inh,DDR1,96.9%
same,%Inh,DDR2,100%
same,%Inh,DLK,0%
same,%Inh,DMPK2,4%
same,%Inh,DMPK,0%
same,%Inh,DRAK1,0%
same,%Inh,DRAK2; [1],24%
same,%Inh,DYRK1A,0%
CN1CCN(CCCNc2nccc(-c3c(-c4ccc(F)cc4)nn4cc(C(N)=O)ccc34)n2)CC1 [GW622475],%Inh,CSNK1G1,27%
same,%Inh,CSNK1G2,0%
same,%Inh,CSNK1G3,20%
same,%Inh,CSNK2A1,1%
same,%Inh,CSNK2A2,33%
same,%Inh,CTK,1%
same,%Inh,DAPK1,29%
same,%Inh,DAPK2,10%
same,%Inh,DAPK3,16%
same,%Inh,DCAMKL1,21%
same,%Inh,DCAMKL2,0%
same,%Inh,DCAMKL3,7%
same,%Inh,DDR1,100%
same,%Inh,DDR2,82%
same,%Inh,DLK,0%
same,%Inh,DMPK2,44%
same,%Inh,DMPK,0%
same,%Inh,DRAK1,0%
same,%Inh,DRAK2; [1],17%
same,%Inh,DYRK1A,20%
CC(=O)Nc1nc2cnc(Nc3cc(NC(=O)c4cccc(CC(C)(C)C#N)c4)ccc3C)nc2s1,%Inh,CSNK1G1,14%
same,%Inh,CSNK1G2,1%
same,%Inh,CSNK1G3,0%
same,%Inh,CSNK2A1,21%
same,%Inh,CSNK2A2,21%
same,%Inh,CTK,0%
same,%Inh,DAPK1,0%
same,%Inh,DAPK2,0%
same,%Inh,DAPK3,4%
same,%Inh,DCAMKL1,26%
same,%Inh,DCAMKL2,5%
same,%Inh,DCAMKL3,0%
same,%Inh,DDR1,100%
same,%Inh,DDR2,97.2%
same,%Inh,DLK,26%
same,%Inh,DMPK2,2%
same,%Inh,DMPK,0%
same,%Inh,DRAK1,0%
same,%Inh,DRAK2; [1],0%
same,%Inh,DYRK1A,0%
CNC(=O)c1ccccc1Nc1nc(Nc2cccc(CS(C)(=O)=O)c2)ncc1C.O=CO [GSK1520489],%Inh,CSNK1G1,27%
same,%Inh,CSNK1G2,61%
same,%Inh,CSNK1G3,26%
same,%Inh,CSNK2A1,92.3%
same,%Inh,CSNK2A2,98.6%
same,%Inh,CTK,38%
same,%Inh,DAPK1,89%
same,%Inh,DAPK2,57%
same,%Inh,DAPK3,81%
same,%Inh,DCAMKL1,37%
same,%Inh,DCAMKL2,15%
same,%Inh,DCAMKL3,0%
same,%Inh,DDR1,99.9%
same,%Inh,DDR2,95.9%
same,%Inh,DLK,96.6%
same,%Inh,DMPK2,0%
same,%Inh,DMPK,0%
same,%Inh,DRAK1,91.6%
same,%Inh,DRAK2; [1],5%
same,%Inh,DYRK1A,95.6%
COc1cc2nccc(Nc3ccc(Oc4ccccc4)cc3)c2cc1OC.Cl [GI261656],%Inh,CSNK1G1,0%
same,%Inh,CSNK1G2,0%
same,%Inh,CSNK1G3,25%
same,%Inh,CSNK2A1,0%
same,%Inh,CSNK2A2,24%
same,%Inh,CTK,0%
same,%Inh,DAPK1,0%
same,%Inh,DAPK2,0%
same,%Inh,DAPK3,2%
same,%Inh,DCAMKL1,0%
same,%Inh,DCAMKL2,0%
same,%Inh,DCAMKL3,1%
same,%Inh,DDR1,0%
same,%Inh,DDR2,22%
same,%Inh,DLK,34%
same,%Inh,DMPK2,6%
same,%Inh,DMPK,0%
same,%Inh,DRAK1,0%
same,%Inh,DRAK2; [1],0%
same,%Inh,DYRK1A,0%
CCn1c(-c2nonc2N)nc2cncc(CNC3CCNCC3)c21.Cl [SB-747651],%Inh,CSNK1G1,24%
same,%Inh,CSNK1G2,0%
same,%Inh,CSNK1G3,0%
same,%Inh,CSNK2A1,0%
same,%Inh,CSNK2A2,0%
same,%Inh,CTK,0%
same,%Inh,DAPK1,41%
same,%Inh,DAPK2,0%
same,%Inh,DAPK3,27%
same,%Inh,DCAMKL1,7%
same,%Inh,DCAMKL2,0%
same,%Inh,DCAMKL3,7%
same,%Inh,DDR1,19%
same,%Inh,DDR2,25%
same,%Inh,DLK,23%
same,%Inh,DMPK2,0%
same,%Inh,DMPK,27%
same,%Inh,DRAK1,6%
same,%Inh,DRAK2; [1],0%
same,%Inh,DYRK1A,56%
NC(=O)c1ccc(-c2cc3ncnc(SCC(=O)O)c3s2)cc1,%Inh,CSNK1G1,0%
same,%Inh,CSNK1G2,17%
same,%Inh,CSNK1G3,4%
same,%Inh,CSNK2A1,74%
same,%Inh,CSNK2A2,78%
same,%Inh,CTK,0%
same,%Inh,DAPK1,0%
same,%Inh,DAPK2,0%
same,%Inh,DAPK3,5%
same,%Inh,DCAMKL1,20%
same,%Inh,DCAMKL2,9%
same,%Inh,DCAMKL3,17%
same,%Inh,DDR1,0%
same,%Inh,DDR2,9%
same,%Inh,DLK,0%
same,%Inh,DMPK2,24%
same,%Inh,DMPK,0%
same,%Inh,DRAK1,98.3%
same,%Inh,DRAK2; [1],100%
same,%Inh,DYRK1A,94.8%
Cn1ccc2ncnc(Oc3ccc(NC(=O)Nc4cc(C(C)(C)C)on4)c(Cl)c3)c21,%Inh,CSNK1G1,17%
same,%Inh,CSNK1G2,15%
same,%Inh,CSNK1G3,0%
same,%Inh,CSNK2A1,21%
same,%Inh,CSNK2A2,30%
same,%Inh,CTK,48%
same,%Inh,DAPK1,0%
same,%Inh,DAPK2,0%
same,%Inh,DAPK3,0%
same,%Inh,DCAMKL1,25%
same,%Inh,DCAMKL2,15%
same,%Inh,DCAMKL3,0%
same,%Inh,DDR1,100%
same,%Inh,DDR2,99.4%
same,%Inh,DLK,0%
same,%Inh,DMPK2,6%
same,%Inh,DMPK,0%
same,%Inh,DRAK1,11%
same,%Inh,DRAK2; [1],35%
same,%Inh,DYRK1A,26%
Cc1ccc(Nc2ccnc(Nc3ccc4c(c3)CS(=O)(=O)C4)n2)cc1O.Cl [GW579362],%Inh,CSNK1G1,10%
same,%Inh,CSNK1G2,0%
same,%Inh,CSNK1G3,19%
same,%Inh,CSNK2A1,63%
same,%Inh,CSNK2A2,84%
same,%Inh,CTK,25%
same,%Inh,DAPK1,63%
same,%Inh,DAPK2,38%
same,%Inh,DAPK3,70%
same,%Inh,DCAMKL1,25%
same,%Inh,DCAMKL2,0%
same,%Inh,DCAMKL3,0%
same,%Inh,DDR1,86%
same,%Inh,DDR2,78%
same,%Inh,DLK,78%
same,%Inh,DMPK2,30%
same,%Inh,DMPK,0%
same,%Inh,DRAK1,45%
same,%Inh,DRAK2; [1],57%
same,%Inh,DYRK1A,38%
Cl.c1ccc(Oc2ccc(Nc3ccnc4cc(-c5ccc(CN6CCNCC6)o5)ccc34)cc2)nc1 [GW567142],%Inh,CSNK1G1,0%
same,%Inh,CSNK1G2,0%
same,%Inh,CSNK1G3,32%
same,%Inh,CSNK2A1,0%
same,%Inh,CSNK2A2,3%
same,%Inh,CTK,10%
same,%Inh,DAPK1,19%
same,%Inh,DAPK2,0%
same,%Inh,DAPK3,21%
same,%Inh,DCAMKL1,11%
same,%Inh,DCAMKL2,0%
same,%Inh,DCAMKL3,36%
same,%Inh,DDR1,70%
same,%Inh,DDR2,27%
same,%Inh,DLK,41%
same,%Inh,DMPK2,0%
same,%Inh,DMPK,0%
same,%Inh,DRAK1,9%
same,%Inh,DRAK2; [1],0%
same,%Inh,DYRK1A,1%
